Experimental data: PubChem BioAssay (Tox21)
Records with an inconclusive call do not appear. Entries that show only a call come without a potency. A number with no mark means an inactive call. The source made the active and inactive calls. Calls come from the whole dose curve.
Potency is the fitted concentration of half-maximal effect.

Test: qHTS assay to identify small molecule agonists of the hypoxia (HIF-1) signaling pathway - cell viability counter screen (AID 1224844); note: nearly all actives have a fitted effect of over 50% in size
Conditions: HRE-bla ME-180 viability, CellTiter-Glo luminescence, 17 h; series mostly up to 76.8 µM
Source text: National Center for Advancing Translational Sciences [NCATS]
NIH Chemical Genomics Center [NCGC]
U.S. Environmental Protection Agency [EPA]
National Institutes of Environmental Health Sciences [NIEHS]
National Toxicology Program [NTP]
U.S. Food and Drug Administration [FDA]
Hypoxia-inducible factor-1 (HIF-1) is the major hypoxia-regulated transcription factor that controls cellular responses to low oxygen concentration. HIF-1 is composed of two subunits: hypoxia responsive HIF-1-alpha and constitutively expressed HIF-1-beta, which is also known as aryl hydrocarbon receptor nuclear translocator. During hypoxic conditions, HIF-1-alpha heterodimerizes with HIF-1-beta and translocates into the nucleus where the HIF-1 complex binds to the hypoxia-response element (HRE) and activates expression of target genes such as VEGF (vascular endothelial growth factor). The HIF-1 pathway is essential to normal growth and development, and is involved in the pathophysiology of cancer, inflammation, and ischemia.
Using a beta-lactamase reporter-gene under control of the hypoxia response element, a cell-based assay [CellSensor(TM) HRE-bla ME-180 from Life Technologies, Carlsbad, CA] was used to measure hypoxia-induced signaling. Tox21 10K library compounds were measured for their ability to induce the reporter gene activity. The cytotoxicity of the Tox21 compound library against HRE-bla ME-180 cell line was tested in parallel by measuring cell viability using CellTiter-Glo assay (Promega, Madison, WI) in the same assay wells.
Tox21 Assay Protocol Summary:
HRE-bla ME-180 cells were dispensed at 2,000 cells per well in 6 uL of assay medium containing 0.5% dialyzed FBS into black wall/clear-bottom 1536-well plates using a Multidrop Combi (Thermo Scientific, Waltham, MA) dispenser. After the assay plates were incubated at 37C and 5% CO2 for 5 hrs, 23 nL of compounds dissolved in DMSO, positive controls or DMSO only was transferred to each well of the assay plate using a Pintool station (Kalypsys, San Diego, CA). The assay plates were incubated at 37C and 5% CO2 for 17 hrs. One uL of LiveBLAzerTM B/G FRET substrate (CCF4-AM) (Life Technologies) was added to each well using a Flying Reagent Dispenser (FRD, Aurora Discovery, San Diego, CA). After 2 hr incubation at room temperature, fluorescence intensity (405 nm excitation, 460 nm and 530 nm emissions) was measured using an Envision plate reader (PerkinElmer, Shelton, CT). For cytotoxicity, 4 ul/well of CellTiter-Glo reagent was added into the assay plates using an FRD. After 30 min incubation at room temperature, the luminescence intensity was measured using a ViewLux plate reader (PerkinElmer).
For `Cc1ccc([N+](=O)[O-])[c]2c1[O][Hg]2`, the Potency was 2.13 µM (active).
In the case of `C[C@@H]1CC2=CC(=O)CC[C@@H]2[C@H]2CC[C@@]3(C)[C@@H](CC[C@]3(C)O)[C@@H]21`, the Potency is reported as “inactive”.
In the case of `Cc1cc2c3c(c1)C(c1ccccc1)=N[C@@H](NC(=O)c1ccncc1)C(=O)N3CC2`, the Potency is reported as “inactive”.
With `CN(C)CCc1c[nH]c2ccccc12` the Potency was “inactive”.
In the case of `O=[N+]([O-])C(Br)Br`, the Potency is reported as 43.7 µM (active).
In the case of `O=c1[nH]c(Cl)c(Cl)cc1Cl`, the Potency is reported as “inactive”.
For `O=P(Cl)(Cl)Cl`, the Potency was “inactive”.
With `Cc1cnc2c(C(=O)O)c(Cl)ccc2c1` the Potency was “inactive”.
In the case of `CC(=O)[O-].CC(=O)[O-].CC(=O)[O-].[Cr+3]`, the Potency is reported as “inactive”.
In the case of `Cc1cccc(Cc2cnc[nH]2)c1C`, the Potency is reported as “inactive”.
With `CCCCN(CCCC)C(=S)S` the Potency was “inactive”.
In the case of `Fc1ccc(C(OCCN2CCN(CCCc3ccccc3)CC2)c2ccc(F)cc2)cc1`, the Potency is reported as 16.9 µM (active).
With `O=c1c2ccccc2c(=O)c2c1cc(Cl)c1[nH]c3c([nH]c12)c(Cl)cc1c(=O)c2ccccc2c(=O)c13` the Potency was “inactive”.
With `C=C(C)C(=O)[O][Sn]([CH2]CCC)([CH2]CCC)[CH2]CCC` the Potency was 0.692 µM (active).
In the case of `CSC(C)(C)/C=N/O`, the Potency is reported as “inactive”.
In the case of `COC(=O)c1cc(Oc2ccc(Cl)cc2Cl)ccc1[N+](=O)[O-]`, the Potency is reported as “inactive”.
In the case of `CCc1cccc(C)c1N(C(=O)CCl)[C@@H](C)COC`, the Potency is reported as 49 µM (active).
With `ClC1=C(Cl)[C@]2(Cl)[C@@H]3[C@H]4C[C@H]([C@@H]5O[C@H]45)[C@@H]3[C@@]1(Cl)C2(Cl)Cl` the Potency was “inactive”.
In the case of `CCCCn1cc[n+](C)c1.[Cl][Fe-]([Cl])([Cl])[Cl]`, the Potency is reported as “inactive”.
In the case of `S=C=Nc1ccccc1`, the Potency is reported as “inactive”.
With `Oc1ccc2[nH]cc(CCCCN3CC=C(c4ccccc4)CC3)c2c1` the Potency was “inactive”.
For `CCn1cc[n+](C)c1` (tested in a mixture with another compound), the Potency was “inactive”.
With `[O]=[Cr][O][Cr]=[O]` the Potency was “inactive”.
With `COc1ccc2c3c1O[C@H]1[C@H](O)CC[C@H]4[C@@H](C2)N(C)CC[C@@]341` the Potency was “inactive”.
For `Clc1ccc(C(c2ccc(Cl)cc2)C(Cl)Cl)cc1`, the Potency was 49 µM (active).
In the case of `O=[N+]([O-])c1cccc2cccc([N+](=O)[O-])c12`, the Potency is reported as “inactive”.
Compound `CC(=O)[O-].CC(=O)[O-].CC(=O)[O-].[Sb+3]` has an activity change, negative = cytotoxicity of -10.5% [at 2.72 µM].
With `COc1cnc(OC)n2nc(NS(=O)(=O)c3c(OCC(F)F)cccc3C(F)(F)F)nc12` the Potency was “inactive”.
In the case of `CNC(=O)O/N=C(\C)C(C)S(C)(=O)=O` (stereo not given), the Potency is reported as “inactive”.
For `Clc1ccc(C(Cl)(Cl)Cl)cc1Cl`, the Potency was 24 µM (active).
In the case of `CCOP(=O)(OCC)Oc1cc(C)nc(C(C)C)n1`, the Potency is reported as “inactive”.
In the case of `[Cl][Hg][c]1ccccc1`, the Potency is reported as 1.38 µM (active).
In the case of `COc1ccc2[nH]cc(CCN(C(C)C)C(C)C)c2c1`, the Potency is reported as “inactive”.
For `CCN(CC)C(=O)N[C@@H]1C=C2c3cccc4[nH]cc(c34)C[C@@H]2N(C)C1`, the Potency was “inactive”.
In the case of `Oc1cc(Cl)cc(Cl)c1`, the Potency is reported as “inactive”.
With `N#Cc1sc2c(=O)c3ccccc3c(=O)c=2sc1C#N` the Potency was 4.9 µM (active).
In the case of `O=C(Nc1ccc(F)cc1F)c1cccnc1Oc1cccc(C(F)(F)F)c1`, the Potency is reported as “inactive”.
With `Brc1ccc(Oc2ccc(Br)cc2Br)c(Br)c1` the Potency was “inactive”.
In the case of `CC(=O)C(Cl)C(=O)N(C)C` (stereo not given), the Potency is reported as 43.6 µM (active).
In the case of `Nc1ccc(Cl)cc1C(=O)c1ccccc1F`, the Potency is reported as “inactive”.
